# NIH3T3 tox = NIH 3T3 cell cytotoxicity; NIH 3T3 viability, CellTiter-Glo ATP luminescence, 48-72 h; actives 4.3% (n = 94,000); Potency, µM (doses to about 96.7 µM), hits mostly inhibitors; also: nearly all actives have a fitted effect of over 55% in size
#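 Cells were seeded at 400 per well, treated with pin-transferred compound, and kept 48 or 72 hr at 37 °C before CellTiter-Glo addition and luminescence imaging of cellular ATP.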
# hNpr1 antagonist = blocks ANP-stimulated signaling of human Npr1 receptor. HEK293 hNpr1 GloSensor cGMP, ANP-stimulated luminescence. Potency, µM (doses to about 46.3 µM), most hits filed as inhibitors. actives 1.6% (n = 76,000); calls by dose curve; also: nearly all actives have a fitted effect of over 60% in size
#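 HEK293 cells stably expressing human Npr1 and cGMP GloSensor pGS-40F, loaded 2 h with 2% GloSensor reagent, given compound 30 min at room temperature. Luminescence read before and 20 min after 0.1 nM hNppA.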
# GPT2 inhibitor = GPT2 alanine aminotransferase inhibition; actives 0.25% (n = 100,000); Potency, µM (series often up to 57.7 µM), actives largely listed as inhibitors; Recombinant GPT2, coupled pyruvate oxidase/HRP Amplex Red fluorescence; Q8TD30; also: nearly all actives have a fitted effect of over 60% in size
#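 Fluorescence of coupled pyruvate oxidase/HRP/Amplex Red system (50uM Amplex, 30 min, dark) reports pyruvate formed by GPT2. Enzyme reaction: 10ng/uL GPT2, 2mM L-alanine, 250uM a-KG, 30 min room temperature, pH 7.5; 50uM AOA control.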
# HEK cytotox = HEK 293 cell cytotoxicity; AID 1345083; actives 6.6% (n = 94,000); HEK 293 viability, ATP luminescence (CellTiter-Glo), 48-72 h; Potency, µM (highest dose often 115 µM), usual class: inhibitors; also: nearly all actives have a fitted effect of over 60% in size
#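 CellTiter-Glo luminescence (cellular ATP) was read after 48 or 72 hr of compound exposure at 37 degree Celsius. Cells were HEK 293 plated at 250 cells/well.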
# Luciferase inh = Photinus pyralis luciferase inhibition. AID 1347043. actives 2.5% (n = 76,000). Potency, µM (top dose mostly 115 µM), most hits filed as inhibitors. purified P. pyralis luciferase, luminescence, biochemical. P08659; also: nearly all actives have a fitted effect of over 65% in size
# Target sequence (P08659 whole entry, looked up): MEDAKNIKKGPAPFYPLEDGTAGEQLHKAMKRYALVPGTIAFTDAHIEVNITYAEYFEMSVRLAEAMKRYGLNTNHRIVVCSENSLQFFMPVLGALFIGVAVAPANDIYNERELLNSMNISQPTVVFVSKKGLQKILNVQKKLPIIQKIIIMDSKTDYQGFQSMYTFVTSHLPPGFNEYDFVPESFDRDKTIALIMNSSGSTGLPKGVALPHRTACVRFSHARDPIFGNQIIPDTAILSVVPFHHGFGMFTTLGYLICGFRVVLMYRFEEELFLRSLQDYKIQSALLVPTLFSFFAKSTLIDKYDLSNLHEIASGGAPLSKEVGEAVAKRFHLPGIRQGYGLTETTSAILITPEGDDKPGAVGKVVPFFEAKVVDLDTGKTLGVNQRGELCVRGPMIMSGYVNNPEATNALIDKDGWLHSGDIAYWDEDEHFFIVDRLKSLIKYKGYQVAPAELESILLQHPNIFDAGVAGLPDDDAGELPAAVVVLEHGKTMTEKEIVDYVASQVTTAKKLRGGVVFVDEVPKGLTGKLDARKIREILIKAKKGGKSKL
#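 Luminescence read by CCD imaging after purified firefly luciferase (10nM final) was added to substrate buffer holding 10uM D-luciferin and 10uM ATP, pH 7.5, pre-dosed with compound.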
# Hits are given with their value; – = inactive; ? = inconclusive; · = not tested or not shown; ! = not active in a repeat; [ ] = another dose, or the depositor's remark. Shown are actives, neighbours in structure and some others; about 10% of the full set was active somewhere. Unless noted, calls follow the shape of the dose curve; as a rule, active = well fitted curve in the direction sought with a large enough effect; inconclusive = small, poorly fitted or top-dose-only effect, or another doubt; inactive = no such curve, though single readings can be large; an effect the other way counts as inactive or inconclusive.
SMILES,NIH3T3 tox,hNpr1 antagonist,GPT2 inhibitor,HEK cytotox,Luciferase inh
CSc1ccc(-c2cccc(CN3CCC(NC(=O)c4ccccc4)CC3)c2)cc1,–,·,·,–,·
O=C(NC[C@H]1O[C@@H](CO)[C@@H](O)[C@H]1N1CCN(c2ccccc2)CC1)Nc1ccc(F)cc1F,–,–,–,–,–
Cc1csc(Nc2ccc3c(n2)CN(Cc2ccc(F)cc2)C(=O)CO3)n1,?,?,–,8.9µM,–
CCCNC(=O)N(C1CCOCC1)C1CCN(C(=O)c2cccc(F)c2)CC1,–,–,–,–,–
COc1ccc(CNC(=O)C[C@@H]2CCNC[C@@H]2Cc2cc(COc3ccccc3)on2)cc1,25.1µM,–,–,?,–
CCc1cc(=O)n(CC(=O)Nc2cc(OC)ccc2OC)c(-c2ccccc2)n1,–,–,–,?,–
COc1ccccc1Nc1ccnc(N2CCC(N[S+](=O)([O-])c3c(C)noc3C)CC2)n1,?,·,–,?,·
O=C(Cc1cccc(F)c1)NCCn1ccn2nc(-c3ccc(F)cc3)cc2c1=O,–,–,–,?,?
Cc1ccc(C(=O)N2CCN(c3cc(-c4cccs4)[nH]n3)CC2)cc1,12.6µM,–,–,?,–
O=C(NCc1cccc(Cl)c1)C1CCN(C(=O)c2ncn3c2COC(c2ccccc2)C3)CC1 (configuration not stated),–,–,–,–,20µM
O=C(NCc1cccc(F)c1)C1CCN(C(=O)c2ncn3c2COC(c2ccc(F)cc2)C3)CC1 (configuration not stated),–,–,–,–,31.6µM
COc1cc(Cl)c(C)cc1NC(=O)Cn1cccc1-c1nc(-c2ccccc2)no1,?,–,–,–,–
Cc1cccc(-c2cccc(CN3CCC(N[S+](=O)([O-])c4cccs4)CC3)c2)c1,?,·,–,28µM,·
COc1cccc([S+](=O)([O-])N2CCC3(CC2)C(=O)NN=C3c2cccnc2)c1,?,?,–,?,–
Cc1ccc(-c2ccccc2CN2CCC(C(=O)N3CCOCC3)CC2)cc1Cl,?,·,–,79µM,·
Cc1cc(C(=O)N2CCN(c3cccc(Cl)c3)CC2)n(-c2ccccc2)n1,·,·,–,·,·
Cc1ccc2nc(C3CCCN(Cc4ccccc4)C3)[nH]c(=O)c2c1 (configuration not stated),?,–,–,63µM!,–
Cc1cc(C)cc(-c2ccc(C=O)cc2)c1,?,·,–,126µM,·
COC1C(=O)N(CC2CC2)C12CCN(C(=O)c1cnccc1C)CC2 (configuration not stated),?,–,–,–,–
COCCn1ncc(N2CCC(C(=O)N3CCc4ccccc4C3)C2)cc1=O (configuration not stated),–,–,–,–,–
OC[C@@H]1CN(CC2CC2)C[C@H]1c1nc(-c2cccnc2)no1,–,–,–,–,?
O=C(Nc1ccc(F)cc1)C1CCN(C(=O)c2ncn3c2COC(c2ccc(F)cc2)C3)CC1 (configuration not stated),–,–,–,–,32µM
CC1(C)[C@H](Cc2cc(-c3ccccc3)on2)C[C@@H]1NS(=O)(=O)c1ccccc1,?,?,–,?,–
CC(C)c1noc(-c2cccn3c(CNC(=O)c4cccc(Cl)c4)nnc23)n1,–,–,–,–,–
Cc1ccc(C)c(CN2CCc3nc(N4CCN(C)CC4)[nH]c(=O)c3CC2)c1,–,–,–,–,–
SMILES,NIH3T3 tox,hNpr1 antagonist,GPT2 inhibitor,HEK cytotox,Luciferase inh
COCC1CN(C2CCC2)CC12CCN(C(=O)CCCc1ccccc1)CC2 (configuration not stated),?,·,–,32µM,·
Cc1nnc(NC(=O)C2CC(=O)N(c3n[nH]c4cccc(F)c34)C2)s1 (configuration not stated),–,–,–,–,–
COCCNc1ncc(-c2ccccc2)c2c1OCC2,?,–,–,?,28µM
Cc1ccc(OC(=O)N2CCC(COc3ccc4c(cnn4CCC(=O)O)c3)CC2)cc1,–,–,–,?,–
CC1CCCN(CCCNC(=O)c2cc3c(s2)CN(C2CCCC2)C3)C1 (configuration not stated),–,–,–,–,–
O=C(C1CCCN1c1nccc(Nc2ccccc2F)n1)N1CCN(c2ncccn2)CC1 (configuration not stated),–,·,–,–,·
COc1ccc(CCN2CCC(CN(C)Cc3nc(C(C)C)cs3)CC2)cc1,?,–,–,32µM,–
O=C(Nc1ccc(F)cc1)c1nc2sccn2c1-c1cccc(C(F)(F)F)c1,?,·,–,50µM,·
O=C(C[C@@H]1CCNC[C@@H]1Cc1cc(COc2ccccc2)on1)NCc1ccc(F)cc1,?,–,–,?,–
COc1ccccc1-c1ccc2ncn(Cc3ccccc3)c(=O)c2n1,7.94µM,–,–,?,–
Cc1cc(-c2cnc(Nc3ccc(F)cc3)c3c2CCO3)ccn1,?,–,–,?,–
COc1ccccc1-c1cccc(C(=O)N2CCC[C@H]2C(=O)NCc2cccs2)c1,–,·,–,79.4µM,·
CC(C)c1nccn1CCCNC(=O)c1ccc(N2CCCCCC2)nc1,?,–,–,79.4µM,–
COc1ncccc1CN1CCCn2nc(C)c(-c3ccccc3C(C)C)c21,45µM,–,–,50µM,–
O=c1n(-c2ccncc2)nc2n1CCN(Cc1ccsc1)C2,?,–,–,?,?
COCCNC(=O)c1cc(-c2ccc(F)cc2)nc2c1cnn2C,?,·,–,?,·
CCCNC(=O)NC[C@H]1O[C@@H]2C[C@@H](CC(=O)NC(C)C)O[C@@H]2[C@@H]1O,–,–,?,–,–
COc1cc(F)ccc1-c1nc(-c2c(C)noc2C)cc2[nH]c(C)cc12,35µM,–,–,?,–
CCNc1cc(N2CCC(CCC(=O)NCC3CC3)CC2)ncn1,–,–,–,?,–
Cc1ccccc1-c1cnc2n[nH]c(-c3ccccc3)c2n1,50µM,–,–,89µM,–
COc1ccc(CNc2ncnc3c2CN(c2ccc(C)cc2)C(=O)CN3C)cc1,–,–,–,–,–
CN(C)c1ccc(C(=O)N2CCC3(CC2)NC(=O)N(c2cccc(F)c2)N3)cc1,–,–,?,?,–
CCOc1cccc(CNC(=O)C2CCN(c3cc(C(F)(F)F)ncn3)CC2)c1,?,?,–,?,–
